Test [1] is described as follows: NCI Yeast Anticancer Drug Screen. Data for the rad50 strain (AID 155).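 Also: 0% = growth of vehicle-only cultures of the same strain.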 Conditions: S. cerevisiae rad50 strain growth inhibition; at 50.0 µM; stronger effect = higher value. In short, it runs like this: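 A DNA repair-deficient yeast mutant serves as the test organism; compound-induced growth inhibition is calculated against vehicle-treated cells.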
Test [2] is described as follows: NCI Yeast Anticancer Drug Screen. Data for the mec2-1 strain (AID 157). Conditions: S. cerevisiae mec2-1 strain, at 50.0 µM, stronger effect = higher value. In short, it runs like this: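 Compounds were applied to mec2-1 yeast cells. Their growth was then compared with that of vehicle-treated cultures to give growth inhibition.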
The nature of test [3]: NCI Yeast Anticancer Drug Screen. Data for the sgs1 mgt1 strain (AID 161).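 Also: 0% = growth of cultures given vehicle only.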 Conditions: S. cerevisiae sgs1 mgt1 strain, at 50.0 µM, stronger effect = higher value. In short, it runs like this:
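Compounds are added to genetically altered yeast, and growth is compared with cultures given vehicle alone to give percent inhibition.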

Test [4] is described as follows: NCI Yeast Anticancer Drug Screen. Data for the cln2 rad14 strain (AID 165).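 Also: 0% = growth equal to vehicle treated cultures.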 Conditions: S. cerevisiae cln2 rad14 strain, at 50.0 µM, stronger effect = higher value. The procedure, abridged: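 Strain: cln2 rad14 yeast, altered in cell cycle control and DNA damage repair. Read-out: growth inhibition vs vehicle.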
Test [5] in a line: NCI Yeast Anticancer Drug Screen. Data for the bub3 strain (AID 167). Conditions: S. cerevisiae bub3 mutant strain, at 50.0 µM, stronger effect = higher value. The procedure, abridged:
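Inhibition values come from growth of compound-treated mutant yeast normalised to vehicle-treated controls.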

Test [6] is described as follows: NCI Yeast Anticancer Drug Screen. Data for the mlh1 rad18 strain (AID 175). Conditions: S. cerevisiae mlh1 rad18 strain growth inhibition; at 50.0 µM; stronger effect = higher value. The procedure, abridged:
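A repair-deficient yeast strain is exposed to test compound, and growth is scored relative to vehicle-treated controls.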

The panel holds about 79,000 compounds, 15% with a hit somewhere; the sample as a whole holds those more often. Values without a mark were called inactive. Active and inactive are the calls of the source. Rule as the data show it: active = growth inhibition above about 70%; inactive = the rest.

As to `Nc1nc(=O)[nH]nc1SCc1ccccc1`, the growth inhibition in test [1] is 39.2%; in test [2] it was 0.1%; in test [3], 1.05%; in test [4], 2.45%; in test [5], 10%; in test [6] it was 10.5%.
As to `C1=C(C2=CCCCC2)CCCC1`, the growth inhibition in test [1] is -1.35%; in test [2], 6%; in test [3] it was -4.35%; in test [4], -42.9%; in test [5] it was 4.8%; in test [6] it was 4.15%.
With `Cc1ccc(N(C)C(=O)Nc2ccccc2)c(C)c1`, the growth inhibition in test [1] was 4.1%; in test [2] it was 3.6%; in test [3], 8.6%; in test [4] it was -20.6%; in test [5], 4.55%; in test [6], -12.8%.
As for `COc1cc2c(cc1O)C(=O)CCCC2`, the growth inhibition in test [1] is -13.8%; in test [2], 0.75%; in test [3] it was -17.8%; in test [4], -2.25%; in test [5] it was 14.1%; in test [6], 1.2%.
Turning to `O=Cc1ccc2c(c1)CC1(Cc3ccccc3C1)C2`, the growth inhibition is -3.35% in test [1]; -47.8% in test [2]; -10.8% in test [3]; -7.2% in test [4]; 9.9% in test [5]; -30.3% in test [6].
Turning to `N=c1c2c(ncn1N)CCN(Cc1ccccc1)C2`, the growth inhibition in test [1] was -8.55%; in test [2], 7.35%; in test [3], -11.4%; in test [4], -71.8%; in test [5] it was -6%; in test [6], -32.8%.
Turning to `CC1(C)OC(=O)C(=Cc2ccc(C#N)cc2)C(=O)O1`, the growth inhibition was 19% in test [1]; 9.6% in test [2]; 15.4% in test [3]; 11.8% in test [4]; 28.6% in test [5]; 22.8% in test [6].
In the case of `CCCCCCCCOc1ccc(Cl)cc1`, the growth inhibition is -2.95% in test [1]; -11.8% in test [2]; -5.35% in test [3]; -35.2% in test [4]; -21.6% in test [5]; -28.9% in test [6].
As for `CC(C)[C@H]1CC[C@@](C)(C(=O)O)C1`, the growth inhibition in test [1] is 12.4%; in test [2], 7.5%; in test [3], 15.2%; in test [4] it was 5.8%; in test [5], 23.4%; in test [6], 16.4%.
With `O=C(CBr)Nc1ccccc1[N+](=O)[O-]`, the growth inhibition in test [1] was 8.3%; in test [2], -1.35%; in test [3], 5.8%; in test [4], 0.4%; in test [5], 6.05%; in test [6], -5.4%.
`CCOC(=O)c1ccc(C(=N)N)cc1`: the growth inhibition is 8.4% in test [1]; 2.2% in test [2]; 11% in test [3]; -15.2% in test [4]; 11.2% in test [5]; 5.55% in test [6].
Regarding `CCn1c(C)nc2c(N)cccc2c1=O`, the growth inhibition was 24.4% in test [1]; -4.75% in test [2]; -7.9% in test [3]; -6.6% in test [4]; -11% in test [5]; 2.75% in test [6].
Consider `CCCCCC(=O)Oc1ccccc1OC`, for which the growth inhibition in test [1] is -8.1%; in test [2] it was -5.55%; in test [3] it was 1.15%; in test [4] it was -29.4%; in test [5] it was -7.85%; in test [6], -7.9%.
As to `O/N=C(\CC(O)(C(F)(F)F)C(F)(F)F)c1cccs1`, the growth inhibition in test [1] is 81% (active); in test [2], 76.9% (active); in test [3] it was 45.6%; in test [4], 87.5% (active); in test [5] it was 75.8% (active); in test [6] it was 93.5% (active).
`Oc1cccc(N=Cc2ccccc2O)c1`: the growth inhibition in test [1] is 4.3%; in test [2], -4.85%; in test [3], 0.15%; in test [4], -18.8%; in test [5], -5.15%; in test [6], 0.15%.
`CC1NC(=O)C(C)C(c2ccccc2)N(N=O)C1c1ccccc1` (stereo unspecified): the growth inhibition in test [1] was -10.7%; in test [2], 7.8%; in test [3] it was 14.6%; in test [4] it was 0.05%; in test [5] it was -25.6%; in test [6], 11%.
Take `CN(C)CCNc1ncnc2nc(-c3ccc4ccccc4c3)[nH]c12`: the growth inhibition is -11% in test [1]; -20.9% in test [2]; 7.8% in test [3]; 11.6% in test [4]; 3.05% in test [5]; -18.6% in test [6].
Turning to `O=NN1C2CCCCC2C2CCCCC21` (stereo unspecified), the growth inhibition is -9% in test [1]; 20.5% in test [2]; -14.7% in test [3]; -5.25% in test [4]; 26.2% in test [5]; 3.8% in test [6].
As to `COc1ccc(-c2nnc(-c3nsc4ccccc34)o2)cc1`, the growth inhibition was -12.8% in test [1]; -31.9% in test [2]; -21.5% in test [3]; -2.5% in test [4]; 18.5% in test [5]; -14.1% in test [6].
`CC(=O)Nc1ccccc1NC1CC(C)N(c2ccccc2)N1C(C)=O` (stereo unspecified): the growth inhibition in test [1] was -10.9%; in test [2], -42.4%; in test [3], -40.4%; in test [4] it was -11.5%; in test [5] it was -34.4%; in test [6] it was 1.05%.
With `CSc1nc2c(c(O)c(C)c(=O)n2C2OCC(OC(C)=O)C(OC(C)=O)C2OC(C)=O)c(=O)n1C` (stereo unspecified), the growth inhibition is 10.6% in test [1]; -26.5% in test [2]; -15.7% in test [3]; 2.9% in test [4]; 2.2% in test [5]; -1.3% in test [6].

(Values after PubChem BioAssay (NCI).)
